Bioassay records as filed in PubChem.
Pol eta inh-1 – DNA polymerase eta (human) inhibition. Q9Y253. recombinant Pol eta, fluorescent DNA replication assay. Potency, µM (highest dose often 114 µM), inactives show at the top dose activity change, negative = inhibition, hits mostly inhibitors. hit rate 1.2% among 390,000; note: % is set by controls: 0 for no effect and ±100 for the full control effect
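Pol eta (10 nM) was preincubated with compounds for 15 min at room temperature, after which fluorescent replication substrate (50 nM final) was added to start the reaction. Fluorescence was read kinetically at 0 and 10 min.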
WRN helicase inh-1 – inhibitors of human WRN helicase; Potency, µM (top dose mostly 114 µM), for the others: top-dose activity change, negative = inhibition, hits mostly inhibitors; Q14191; hit rate 0.46% among 360,000; AID 651768; WRN helicase unwinding, fluorescent forked duplex, kinetic; note: % is set by controls: 0 for no effect and ±100 for the full control effect; nearly all actives have a fitted effect of over 55% in size
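Enzyme (20 nM final) and test compound sit together 15 min at room temperature before substrate addition. Substrate is a single-forked duplex oligonucleotide (100 nM) labelled with fluorophore and quencher, with 2 mM ATP; helicase unwinding raises red fluorescence, read kinetically.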
Pol iota inh – inhibitors of human DNA polymerase iota | Q9UNA4 | Pol iota fluorescent replication assay, 10 min | Potency, µM (series often up to 115 µM), for inactives: top-dose activity, negative = inhibition, most hits filed as inhibitors | hit rate 1% among 390,000 | AID 588590
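Pol iota at 10 nM preincubated 15 min with compounds at room temperature; reaction started with fluorescent substrate, 50 nM final. Fluorescence read kinetically at 0 and 10 min; buffer-only wells as negative control.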
Pol kappa inh-1 – blocks human DNA polymerase kappa activity | Potency, µM (top dose mostly 107 µM), inactives show top-dose activity, negative = inhibition, usual class: inhibitors | Q9UBT6 | hit rate 0.53% among 400,000 | AID 588579 | purified Pol kappa, fluorescent DNA synthesis assay, 10 min; note: % is set by controls: 0 for no effect and ±100 for the full control effect
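Activity was followed as the change in fluorescence between reads at 0 and 10 min after starting the reaction with 50 nM substrate. Beforehand, 10 nM polymerase had been preincubated with compound for 15 min at room temperature.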
POLB inh – inhibitors of human DNA polymerase beta. AID 485314. Pol beta primer extension/strand displacement, fluorescence kinetic. hit rate 1.3% among 340,000. P06746. Potency, µM (doses to about 114 µM), inactives show at the top dose activity change, negative = inhibition, hits mostly inhibitors; note: % is set by controls: 0 for no effect and ±100 for the full control effect
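Human Pol beta at 10 nM; strand-displacement substrate 50 nM final. Compound exposure 15 min at room temperature before start, reaction 10 min at room temperature.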
Pol kappa inh-2 – Pol kappa (human) inhibition, cherry-pick confirmation; shares compounds with Pol eta inh-1; hit rate 76% among 920; purified Pol-kappa, fluorescent strand-displacement substrate; Potency, µM, usual class: inhibitors; AID 720501
Pol eta inh-2 – Pol eta (human) inhibition, cherry-pick confirmation | shares compounds with Pol eta inh-1 | Pol eta primer extension, TAMRA/BHQ fluorescence, 10 min | Potency, µM, actives largely listed as inhibitors | hit rate 64% among 2,600
WRN helicase inh-2 – WRN helicase inhibition, cherry-pick retest; hit rate 63% among 610; WRN helicase DNA unwinding, fluorescence kinetic; shares compounds with WRN helicase inh-1; AID 720497; Potency, µM (titrated, usually from 57.1 µM), without a hit: at the top dose activity, negative = inhibition, hits mostly inhibitors; note: nearly all actives have a fitted effect of over 65% in size
TO DNA binding – DNA binding via thiazole orange displacement | hit rate 10% among 610 | Potency, µM (series often up to 57.1 µM), without a hit: at the top dose activity change, negative = inhibition, most hits filed as inhibitors | thiazole orange DNA binding displacement, fluorescence | shares compounds with WRN helicase inh-1;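 note: drop in dye fluorescence marks compound binding to DNA; % is set by controls: 0 for no effect and ±100 for the full control effect; nearly all actives have a fitted effect of over 60% in size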
BLM helicase inh – blocks human BLM helicase in WRN counterscreen | hit rate 60% among 610 | Potency, µM (highest dose often 57.1 µM), without a hit: at the top dose activity change, negative = inhibition, actives largely listed as inhibitors | Recombinant BLM helicase DNA unwinding, red fluorescence | shares compounds with WRN helicase inh-1; note: nearly all actives have a fitted effect of over 60% in size
The depositor's hits bear a star; [ ] = remark or other dose. Hits are enriched below; roughly 2.3% of the tested compounds scored in any of these assays. Calls come from the whole dose curve; as a rule, active = well fitted curve in the direction sought with a large enough effect; inconclusive = small, poorly fitted or top-dose-only effect, or another doubt; inactive = no such curve, though single readings can be large; an effect the other way counts as inactive or inconclusive. Potency is the fitted concentration of half-maximal effect.

What do the screens show for `CN1C(=O)C(=Cc2ccc(N3CCCCC3)o2)C(=O)N(C)C1=S`?
Pol eta inh-1: inconclusive; WRN helicase inh-1: -26%; Pol iota inh: -6%; Pol kappa inh-1: -10%; POLB inh: 11%

How did Cn1cccc1/C=C1\C(=O)NC(=O)N(Cc2ccccc2Cl)C1=O do in these assays?
Pol eta inh-1: 28µM*; WRN helicase inh-1: 40µM*; Pol iota inh: 20µM*; Pol kappa inh-1: 32µM*; POLB inh: -27%; Pol eta inh-2: 67*; WRN helicase inh-2: inconclusive; TO DNA binding: -15%; BLM helicase inh: 17µM*

How did CCC1OC2(C)C(O)C(/C=C/C=C/C=C/c3oc(=O)cc(OC)c3C)OC1(C)C2OC(C)=O (stereo unspecified) do in these assays?
Pol kappa inh-1: 15%[60.1 µM]

How did Cc1ccc(NC(=O)C2CCN(C(=O)c3cnn(-c4ccccc4)c3-n3cccc3)CC2)cc1Cl do in these assays?
Pol eta inh-1: -16%; Pol iota inh: 7%; Pol kappa inh-1: -22%; POLB inh: inconclusive

How did COc1ccc(N2C(=O)NC(=O)/C(=C/c3ccc([N+](=O)[O-])s3)C2=O)cc1 do in these assays?
Pol eta inh-1: 8.9µM*; WRN helicase inh-1: 50µM*; Pol iota inh: 54%; Pol kappa inh-1: 18µM*; POLB inh: inconclusive; Pol eta inh-2: 30*; WRN helicase inh-2: 19µM*; TO DNA binding: inconclusive; BLM helicase inh: 22µM*

What do the screens show for `C=CCN1C(=O)/C(=C/c2cccs2)C(=O)NC1=S`?
Pol eta inh-1: inconclusive; WRN helicase inh-1: 0.47µM*; Pol iota inh: inconclusive; Pol kappa inh-1: -23%; POLB inh: 79µM*; Pol eta inh-2: inconclusive; WRN helicase inh-2: -17%; TO DNA binding: 2%; BLM helicase inh: inconclusive

How did COc1ccc2c(c1)CCc1c(C(=O)Nc3c(C)nn(Cc4ccccc4C)c3C)noc1-2 do in these assays?
Pol eta inh-1: -15%; Pol iota inh: 43%; Pol kappa inh-1: -13%; POLB inh: 19%

What do the screens show for `COc1ccc(N2C(=O)NC(=O)/C(=C\c3ccc([N+](=O)[O-])s3)C2=O)cc1`?
Pol eta inh-1: 18µM*; WRN helicase inh-1: 25µM*; Pol iota inh: inconclusive; Pol kappa inh-1: 50µM*; POLB inh: inconclusive; Pol eta inh-2: 27*; WRN helicase inh-2: 22µM*; TO DNA binding: -17%; BLM helicase inh: -22%

Results for CCn1c(O)c(C=Nc2ccc(N3CCOCC3)c(Br)c2)c(=O)n(CC)c1=S ?
Pol eta inh-1: -13%; WRN helicase inh-1: 8%; Pol iota inh: 20%; Pol kappa inh-1: -13%; POLB inh: 30%

How did COc1ccc(/C=C2\C(=O)NC(=O)N(Cc3ccccc3)C2=O)c(OC)c1OC do in these assays?
Pol eta inh-1: -6%; WRN helicase inh-1: -6%; Pol iota inh: inconclusive; Pol kappa inh-1: -3%; POLB inh: 7%

Results for O=c1cc(-c2ccc(O)cc2)oc2c([C@H]3O[C@@H](CO)[C@@H](O)[C@@H](O)[C@@H]3O)c(O)cc(O)c12 ?
Pol kappa inh-1: -9%[12 µM]

Results for COc1ccccc1N1C(=O)NC(=O)/C(=C/c2ccc([N+](=O)[O-])s2)C1=O ?
Pol eta inh-1: 18µM*; WRN helicase inh-1: 35µM*; Pol iota inh: inconclusive; Pol kappa inh-1: 40µM*; POLB inh: inconclusive; Pol eta inh-2: 38*

Results for Cc1ccccc1N1C(=O)NC(=O)/C(=C\c2ccc3c(c2)CCCN3Cc2ccccc2)C1=O ?
Pol eta inh-1: 20µM*; WRN helicase inh-1: 13µM*; Pol iota inh: inconclusive; Pol kappa inh-1: -29%; POLB inh: 25µM*; Pol eta inh-2: inconclusive; WRN helicase inh-2: inconclusive; TO DNA binding: 7%; BLM helicase inh: 24µM*

Results for COc1cccc(N2C(=O)NC(=O)/C(=C/c3ccc([N+](=O)[O-])s3)C2=O)c1 ?
Pol eta inh-1: 14µM*; WRN helicase inh-1: 35µM*; Pol iota inh: inconclusive; Pol kappa inh-1: 32µM*; POLB inh: inconclusive; Pol eta inh-2: 27*

What do the screens show for `CC(=O)C1=C(O)[C@@H]2[C@@H]3c4c[nH]c5cccc(c45)C[C@@H]3C(C)(C)N2C1=O`?
Pol kappa inh-1: -9%[19.4 µM]

What do the screens show for `C[C@H](CCC(=O)O)[C@H]1CC[C@@H]2[C@H]3[C@@H](CC[C@@]21C)[C@]1(C)CC[C@H](O)C[C@@H]1C[C@@H]3O`?
Pol kappa inh-1: -6%[12 µM]

How did CN1C(=O)C(=Cc2ccc(SC3CCCCC3)o2)C(=O)N(C)C1=O do in these assays?
Pol eta inh-1: 22µM*; WRN helicase inh-1: -32%; Pol iota inh: inconclusive; Pol kappa inh-1: -27%; POLB inh: 22µM*; Pol kappa inh-2: inconclusive

What do the screens show for `CCN1C(=O)NC(=O)/C(=C/c2cc(C)n(-c3sc(C)c(C)c3C#N)c2C)C1=O`?
Pol eta inh-1: inconclusive; WRN helicase inh-1: inconclusive; Pol iota inh: -17%; Pol kappa inh-1: -1%; POLB inh: 14%

What do the screens show for `Nc1nonc1C(=O)N/N=C/c1ccc([N+](=O)[O-])o1`?
Pol eta inh-1: 20µM*; WRN helicase inh-1: inconclusive; Pol iota inh: 32µM*; Pol kappa inh-1: inconclusive; POLB inh: inconclusive; Pol eta inh-2: inconclusive

What do the screens show for `C=CCn1c(O)c(/C=C2/C=CC=N2)c(=O)[nH]c1=O`?
Pol eta inh-1: inconclusive; WRN helicase inh-1: -4%[11.6 µM]; Pol iota inh: 20µM*; Pol kappa inh-1: -19%; POLB inh: 19%

How did CCOP(=S)(OCC)OCCSCC do in these assays?
Pol kappa inh-1: 16%[60.1 µM]

What do the screens show for `N[C@@H](Cc1cc(I)c(O)c(I)c1)C(=O)O`?
Pol eta inh-1: 40µM*; WRN helicase inh-1: inconclusive; Pol iota inh: 32µM*; Pol kappa inh-1: 50µM*; POLB inh: 31%; Pol eta inh-2: 30*
